Results as given in PubChem BioAssay AID1850 (Southern Research Specialized Biocontainment Screening …, 2009).
The whole screen tested about 310,000 compounds, of which about 1,000 (0.32%) were called active. Not all results are given here. Entries with a potency or affinity are not part of this list. Unmarked numbers belong to inactive results. How the calls were made is not given here.

Assay: PhoP regulon inhibitors, Salmonella typhi PhoP promoter GFP reporter, confirmatory (AID 1850);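 further: 0% = induced wells with vehicle and 100% = uninduced wells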
Conditions: fluorescence, 4 h, at 50 µM, active compounds read high

Structure (SMILES) | inhibition
COc1cc(N)c(Cl)cc1C(=O)OCC(=O)N1CCCC1 | -3.7%
C=CCNC(=S)NNC(=O)c1ccc(OCCC)cc1 | 0.33%
CCC(=O)NC(=S)NNC(=O)c1ccc(O)cc1 | -2.12%
CSc1ncccc1C(=O)N1CCCC(C(=O)c2ccc3ccccc3c2)C1 (stereo unspecified) | 0.25%
CC(C)(C)c1ccc(OCCNCc2ccccc2)cc1 | 3.96%
C[N+](C)(CCOc1ccccc1)Cc1ccccc1 (tested in a mixture with another compound) | -4.3%
Cc1cc(C(C)(C)C)ccc1OCCOCCN1CCCC1 | -9.74%
Cc1cc(C(C)(C)C)ccc1OCCN(C)C | -2.78%
N/C(=N/[N+](=O)[O-])N1CCN(C(=O)c2ccc(Cl)cc2)CC1 | 9.05%
O=C(NC1CCS(=O)(=O)C1)c1ccc(-c2ccc(Br)cc2)o1 (stereo unspecified) | -6.5%
O=C(NCCc1ccccc1Cl)c1ccc2nc3ccccc3c(=O)n2c1 | -1.95%
CCOC(=O)COc1cc([N+](=O)[O-])cc2cccnc12 | 1.87%
O=[N+]([O-])c1ccc(Sc2cccc3cccnc23)cc1 | -0.7%
NC(N)=NC(=S)Nc1ccc(Cl)cc1 | 18.1%
CC(C)N=C(N)N=C(N)Nc1ccc(Cl)cc1 | 28.9%
COc1ccc(C(=O)N/C(=C\c2ccco2)C(=O)NC2CCS(=O)(=O)C2)cc1 (stereo unspecified) | -6.19%
CN(C)S(=O)(=O)c1ccc(C(=O)Nc2nnc(-c3cccs3)o2)cc1 | -4%
COc1cccc(C(=O)Nc2nnc(-c3cccs3)o2)c1 | 17.3%
O=C(Nc1nnc(-c2cccs2)o1)c1ccco1 | 9.01%
N#Cc1ccc(C(=O)Nc2nnc(-c3cccs3)o2)cc1 | 21.1%
O=C(Nc1nnc(C2=COCCO2)o1)c1cccc(C(F)(F)F)c1 | -4.95%

Structure (SMILES) | inhibition
O=C(Nc1nnc(-c2cccs2)s1)c1cccc(F)c1 | -2.5%
Cc1cc(C(=O)COC(=O)c2nc3nccc(C)n3n2)c(C)n1CC1CCCO1 (stereo unspecified) | -1.82%
COCCn1c(CCC(=O)O)ccc1-c1cccs1 | 3.14%
O=C(O)c1ccccc1-n1c(-c2ccccc2)cc2c1CCCC2=O | -1.82%
CC(C)CC1Nc2ccc(C(=O)NCc3ccc4c(c3)OCO4)cc2NC1=O (stereo unspecified) | 1.92%
Cc1nccn1Cc1ccccc1 | 9.82%
COc1ccc(Cl)cc1NC(=S)NCCc1ccc(S(N)(=O)=O)cc1 | 1.57%
CN(Cc1ccccc1)C(=O)c1cccnc1 | -2.03%
CCOC(=O)c1ccc(NC(=O)c2cn(-c3ccccc3)nc2-c2ccncc2)cc1 | 3.68%
CN(C)[C@@H]1C(=O)C(C(N)=O)=C(O)[C@@]2(O)C(=O)C3=C(O)c4c(O)cccc4[C@@](C)(O)[C@H]3[C@H](O)[C@@H]12 | 5.02%
CN(C)[C@@H]1C(=O)C(C(N)=O)=C(O)[C@@]2(O)C(=O)C3=C(O)c4c(O)cccc4[C@@](C)(O)[C@H]3C[C@@H]12 | -2.82%
CN(C)[C@@H]1C(=O)C(C(N)=O)=C(O)[C@@]2(O)C(=O)C3=C(O)c4c(O)ccc(Cl)c4[C@@](C)(O)[C@H]3C[C@@H]12 | 4.13%
CN(C)[C@@H]1C(=O)C(C(=O)NCN2CCCC2)=C(O)[C@@]2(O)C(=O)C3=C(O)c4c(O)cccc4[C@@](C)(O)C3CC12 (stereo partly specified) | -8.43%
COC(=O)C1=C(C)N(Cc2ccco2)C(=O)N[C@H]1c1ccccc1 | -5.63%
Cc1cccc(OCc2nnc(SCC(=O)c3ccccc3)o2)c1 | 5.39%
O=C(c1ccc(-n2cncn2)c([N+](=O)[O-])c1)N1CCN(S(=O)(=O)c2c(F)cccc2F)CC1 | -3.76%
O=C(N/N=C/c1cccc(C(F)(F)F)c1)c1ccccc1O | 1.04%
O=C(Nc1ccccc1F)Oc1cccc(OC(=O)Nc2ccccc2F)c1 | 5.4%
CS(=O)(=O)Nc1ccc(C(=O)Nc2ccc(S(=O)(=O)N3CCCC3)cc2)cc1 | -7.4%
O=C1Nc2ccc(S(=O)(=O)N3CCCC3)c3cccc1c23 | -4.45%
CC(=O)c1ccc(N=Nc2ccc(N(C)C)cc2)cc1 | 6.87%

Structure (SMILES) | inhibition
CCN(CC(=O)NCCN1CCOCC1)S(=O)(=O)c1ccc(F)cc1 | 5.57%
C/C(=N\NC(=O)C(O)c1ccccc1)c1ccc(Cl)s1 (stereo unspecified) | -5.86%
CN(C)C(=S)NC(=O)c1cccc(Cl)c1 | -16.5%
O=C(Nc1ccc(C(=O)O)cc1)/C(=C\C=C\c1ccccc1)NC(=O)c1cccc(Br)c1 | 9.6%
Cc1cc(C)n(/N=C/c2cccc([N+](=O)[O-])c2)c(=O)c1 | -0.547%
Cc1cc(C)n(/N=C/c2c[nH]c3ccccc23)c(=O)c1 | 2.25%
Cc1cc(C)n(/N=C/c2ccccc2O)c(=O)c1 | -10.2%
O=[N+]([O-])c1ccc(O)c(/C=N/n2cnnc2)c1 | 16.7%
C/C1=C\CCC2C(/C=C(\C)CC1)OC(=O)C2CN1CCCCC1 (stereo unspecified) | 5.15%
CCOc1ccccc1NC(=O)C1CCN(S(=O)(=O)c2cccc3cccnc23)CC1 | 14.7%
CCOC(=O)c1nnn(-c2nonc2-n2cccc2)c1CN1CCCCC1 | -6.4%
O=C(O)/C=C/c1ccccc1Oc1ccc(Cl)cc1Cl | 4.42%
Nc1cc(C(=O)O)c(Oc2ccc(Cl)cc2Cl)cc1C(=O)O | -3.01%
COc1cc(C)ccc1NC(=O)c1ccc(S(=O)(=O)N2CCOCC2)cc1 | -3.12%
c1ccc(C(c2ccccc2)N2CCN(Cc3nc(-c4cnccn4)no3)CC2)cc1 | -8.94%
O=c1c([N+](=O)[O-])c(N2CCCCCC2)c2ccccc2n1-c1ccccc1 | 4.43%
CCn1cc(C(=O)O)c(=O)c2cc(F)c(N3CCN(S(=O)(=O)c4ccc(NC(=O)OC)cc4)CC3)cc21 | 3.45%
CCn1cc(C(=O)O)c(=O)c2cc(F)c(N3CCN(S(=O)(=O)c4ccc(Br)cc4)CC3)cc21 | 2.97%
CCn1cc(C(=O)O)c(=O)c2cc(F)c(N3CCN(C(=S)NC(=O)c4ccc(OC)cc4)CC3)cc21 | -3.45%
